# Compound activity deposited in PubChem BioAssay by National Center for Advancing Translational Sciences (NCATS).
# L3MBTL1 block: blocks human L3MBTL1 | Q9Y468 | AlphaScreen L3MBTL1–H3K9me1 peptide binding | Potency, µM (top dose mostly 57.1 µM), for inactives: top-dose activity, negative = inhibition, actives largely listed as inhibitors | 230,000 tested, 0.66% active | AID 485360; also: nearly all actives have a fitted effect of over 60% in size
#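 L3MBTL1 50 nM + b-AHA-H3(1-15)K9me1 75 nM, 30 min RT; compound added, 30 min RT; streptavidin donor/Ni-chelate acceptor beads 10 ug/mL each final, 30 min RT dark; AlphaScreen read.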
# JMJD2E inh: inhibitors of human JMJD2E histone demethylase; B2RXH2; JMJD2E catalytic domain, FDH-coupled NADH fluorescence (FDH is formaldehyde dehydrogenase); Potency, µM (series often up to 57.1 µM), for inactives: at the highest dose activity change, negative = inhibition, hits mostly inhibitors; 230,000 tested, 1.6% active; AID 2147; active = well fitted inhibition curve with a large enough effect, not every such curve was filed as active; inconclusive = small, poorly fitted or top-dose-only effect, or another doubt; inactive = no such curve, though single readings can be large or run the other way;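 also: 0% = wells with enzyme and -100% = buffer wells without enzyme; nearly all actives have a fitted effect of over 50% in size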
# Target sequence (B2RXH2 1-337 limits assumed): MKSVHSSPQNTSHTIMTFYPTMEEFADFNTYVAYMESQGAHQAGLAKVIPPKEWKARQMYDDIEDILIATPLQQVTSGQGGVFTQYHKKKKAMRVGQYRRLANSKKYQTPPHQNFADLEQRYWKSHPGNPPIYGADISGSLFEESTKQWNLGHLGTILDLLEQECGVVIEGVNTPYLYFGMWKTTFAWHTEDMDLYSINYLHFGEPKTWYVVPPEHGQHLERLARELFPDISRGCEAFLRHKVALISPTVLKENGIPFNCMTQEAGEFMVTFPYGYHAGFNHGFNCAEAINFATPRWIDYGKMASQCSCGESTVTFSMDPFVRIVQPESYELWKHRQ
# KAT2A inh: inhibitors of human GCN5L2 histone acetyltransferase | Q92830 | AID 504327 | GCN5L2 HAT assay, ThioGlo1 CoA-SH fluorescence | Potency, µM (doses to about 58.9 µM), for inactives: at the highest dose activity change, negative = inhibition, most hits filed as inhibitors | 390,000 tested, 0.21% active
#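 Preincubate 20nM GCN5L2 with compound 15 min, RT → add 50uM ThioGlo1 + 75uM H3(1-25) + 70uM acetyl-CoA → read fluorescence 0 and 20 min. Primary qHTS; fluorescent artifacts likely.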
# APE1 inh: APE1 (human) endonuclease inhibition. AID 2517. P27695. recombinant APE1, TAMRA/BHQ-2 abasic DNA cleavage fluorescence. Potency, µM (top dose mostly 65.8 µM), without a hit: at the top dose activity change, negative = inhibition, actives largely listed as inhibitors. 350,000 tested, 0.35% active;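 also: plate controls were vehicle for no effect and reference inhibitor for full effect; nearly all actives have a fitted effect of over 55% in size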
# Target sequence (P27695 whole entry, looked up): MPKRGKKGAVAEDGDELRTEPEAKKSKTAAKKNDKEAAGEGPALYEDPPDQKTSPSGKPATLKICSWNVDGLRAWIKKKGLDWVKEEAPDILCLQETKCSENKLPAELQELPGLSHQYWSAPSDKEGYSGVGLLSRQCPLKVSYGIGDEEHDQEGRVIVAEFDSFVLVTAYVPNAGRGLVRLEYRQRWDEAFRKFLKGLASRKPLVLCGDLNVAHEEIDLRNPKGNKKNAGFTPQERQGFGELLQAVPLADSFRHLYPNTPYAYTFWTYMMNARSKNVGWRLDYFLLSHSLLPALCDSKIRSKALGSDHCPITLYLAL
#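 Quantitative HTS: incision of a TAMRA/BHQ-2 double-stranded substrate bearing a tetrahydrofuran abasic site by 0.75 nM APE1 raises fluorescence. Substrate 50 nM final, added after 15 min compound preincubation at room temperature; progress as third-minus-first kinetic read difference.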
# BLM inh: blocks DNA unwinding by human BLM helicase; recombinant BLM DNA unwinding, fluorescence dequenching; Potency, µM (series often up to 56.1 µM), for inactives: at the highest dose activity change, negative = inhibition, most hits filed as inhibitors; 350,000 tested, 0.2% active;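 also: plate controls were vehicle for no effect and no enzyme for full effect; nearly all actives have a fitted effect of over 35% in size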
# RECQ1 helicase: blocks DNA unwinding by human RECQ1; RECQ1 DNA unwinding, red fluorescence kinetic read; 240,000 tested, 0.54% active; P46063; AID 2549; Potency, µM (highest dose often 57.3 µM), for the others: at the highest dose activity, negative = inhibition, hits mostly inhibitors;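 also: plate controls were vehicle for no effect and no enzyme for full effect; nearly all actives have a fitted effect of over 30% in size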
#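 RECQ1T1 50 nM; forked duplex (20 bp + 30-nt ss tails) 200 nM, ATP 2 mM final; pH 8.0, 2 mM MgCl2, 2.5 ug/ml poly(dI-dC); 15 min compound preincubation; discontinuous kinetic read over 2 h at RT.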
# * marks the source's active call; other numbers are inactive results; i = inactive; ? = inconclusive; · = no result shown; ! = not confirmed by another sample; [ ] = another dose, or the depositor's remark. Shown is part of a subset that was picked to be rich in hits. Unless noted, calls follow the shape of the dose curve; as a rule, active = well fitted curve in the direction sought with a large enough effect; inconclusive = small, poorly fitted or top-dose-only effect, or another doubt; inactive = no such curve, though single readings can be large; an effect the other way counts as inactive or inconclusive. Unless noted, % is scaled to controls: 0 for no effect and ±100 for the full control effect; potency is read from the fitted curve at half-maximal effect.
SMILES,L3MBTL1 block,JMJD2E inh,KAT2A inh,APE1 inh,BLM inh,RECQ1 helicase
Cc1cc(SCC(=O)N/N=C/c2ccc(O)c(O)c2O)c(C)cc1Br,·,10µM*,-30%,?,-17%,i
COc1ccc(N2CCN(CC(O)COC(C)(C)C)CC2)cc1 (centres undefined),2%,25µM*,1%,0%,-1%,-3%
Cc1cc(C(=O)N/N=C/c2cc(Cl)cc([N+](=O)[O-])c2O)n[nH]1,-28%,18µM*,3%,-3%,-4%,-2%
O=C(N/N=C/c1c(O)ccc2ccccc12)c1ccc(Br)o1,·,·,-11%,15µM*,-18%,·
Cc1ccc(-c2cc(C(=O)N3CCN(c4ccc(F)cc4)CC3)c3ccccc3n2)o1,-20%,?,-6%,?,-13%,-25%
Nc1c(C(=O)NCc2ccco2)sc2nc3c(cc12)C(=O)CCC3,32µM*,-3%,-27%,?,-30%,-24%
CC(C)(C)N[S+](=O)([O-])c1cccc(-c2nnc(SCC(=O)Nc3ccc(C(=O)O)cc3)n2-c2ccccc2)c1,·,·,·,8%,·,·
CCCCC1=CC2=C(c3ccco3)C(=O)C(C)(OC(=O)c3ccc(OC)cc3)C(=O)C2=CN1CCOC (centres undefined),·,-8%[11.4 µM],-4%,-1%[12.4 µM],-5%[12.4 µM],6%[11.5 µM]
Oc1ccc(CNc2ccccc2)c2cccnc12,?,8.9µM*,-2%,3%,-7%,-5%
CN(C)/[N+]([O-])=N/Oc1cc(ON=[N+]([O-])N2CCN(c3ncccn3)CC2)c([N+](=O)[O-])cc1[N+](=O)[O-],·,·,·,-4%,-8%,-6%
C/C(=N\Nc1ccc2nncn2n1)c1ccco1,10%,1%,-5%,12%,-2%,-5%
COc1cccc2c(SCC(=O)N/N=C/c3ccc(O)cc3O)cc(C)nc12,?,28µM*,2%,4%,-6%,-7%
O=C(c1ccc2c3n(nc2c1)-c1ccc(Cl)cc1CO3)N1CCCCC1,·,3%,-4%,-3%,1%,-3%
Cn1c(-c2ccccc2)cc(=O)c2ccccc21,8%,2%,-30%,-5%,-1%,i
COc1ccc(CC(=O)NC2CC(C)(C)NC(C)(C)C2)cc1OC,0%,·,3%,20%,-6%,·
O=C1Nc2ccccc2SC1c1ccccc1 (centres undefined),·,·,-8%,3%,-14%,·
CSc1nc2ccc(NC(=O)NC(=O)c3c(F)cccc3F)cc2s1,6%,8%,-2%,2%,1%,-4%
CCCC1=NN2C(=N)/C(=C\c3cc(C)n(Cc4ccccc4)c3C)C(=O)N=C2S1,1%,?,-6%,-4%,-8%,i
O=C1Nc2ccccc2C1=Nc1ccc(F)cc1,·,·,2%,29%,-3%,·
COc1ccc(S(=O)(=O)N(CC(=O)NCCSc2ccccc2)c2ccc(Cl)cc2)cc1,·,·,-7%,·,-10%,·
S=c1ccss1,·,?,25µM*,-3%,1%,-5%
O=C(O)c1cc(N=Nc2ccc(-c3ccc(N=Nc4ccc(O)c(C(=O)O)c4)cc3)cc2)ccc1O,·,·,3.2µM*,8.9µM*,18µM*,20µM*
CCCCC(=O)Nc1ccc(C(=O)NNC(=O)c2ccc(C)c(Br)c2)cc1,-2%,3%,-24%,25µM*,-13%,-9%
O=C(NNS(=O)(=O)c1ccc([N+](=O)[O-])cc1)C(=O)Nc1cccc(C(=O)O)c1,·,·,-4%,43%,-5%,·
O=C(N/N=C/c1ccccn1)c1cc(C2CC2)nc2ccccc12,·,·,-3%,27%,1%,·
SMILES,L3MBTL1 block,JMJD2E inh,KAT2A inh,APE1 inh,BLM inh,RECQ1 helicase
O=c1nc(N/N=C/c2ccccn2)cn[nH]1,5µM*,10µM*,-7%,6%,1%,-2%
Cc1cc(S(N)(=O)=O)c(N)c(S(N)(=O)=O)c1,10%,?,31%,?,1%,1%
O=C1NN(c2ccc(Cl)cc2)C(=O)/C1=C\c1ccc(-c2cccc(C(=O)O)c2)o1,·,-30%,-27%,7.9µM*,-26%,?
COc1ccc(C2C3C=CCC(c4cccc(-c5ccc(N(C)C)cc5)c4)C3C(=O)N2Cc2ccccc2)cc1Cl (centres undefined),·,·,·,-3%,-3%,i
Cc1ccc(/C=C/C(=O)OCC(=O)c2ccc3c(c2)NC(=O)CO3)o1,0%,·,0%,-13%,·,·
O=C1CC(c2ccco2)CC(O)=C1C=NCC1NCCc2ccccc21 (centres undefined),2%,20µM*,0%,8%,-11%,-27%
O=C(CSc1nnc2ccccn12)Nc1ccccc1C(=O)NC1CC1,33%,?,?,5%,-9%,i
OCCN(CCO)c1nc(N2CCCCC2)c2nc(N(CCO)CCO)nc(N3CCCCC3)c2n1,-3%,?,25µM*,?,-3%,-7%
NC(=O)c1sc2nc(-c3ccccc3)ccc2c1N,1%,·,-11%,4%,1%,·
O=C(O)c1cc(Br)ccn1,·,18µM*,-3%,1%,-8%,-7%
CC(=O)C1=C(c2ccccc2)NC(=S)NC1c1cc(Cl)c(OC(C)C)c(Cl)c1 (centres undefined),-8%,-12%,-13%,-7%,-9%,-22%
C=CCc1cccc(/C=N/NC(=O)c2ccccc2Br)c1O,·,25µM*,-16%,?,-8%,-12%
O=C(O)CCCCCNC(=O)CSc1nnc(-c2ccc([S+](=O)([O-])N3CCCC3)cc2)n1-c1ccccc1,·,·,·,43%,·,·
Cn1c2ccccc2c(=O)n2c(=O)c3ccccc3cc12,-16%,0%,1%,?,25µM*,0%
NS(=O)(=O)c1cc(C(=O)NC2CCSc3ccccc32)ccc1Cl (centres undefined),·,·,?,0.12µM*,8.9µM*,·
Oc1cc(Nc2ccncc2)cc2cccnc12,22µM*,·,-2%,16%,·,·
O=c1nc2ccccc2c(NS(=O)(=O)c2ccc(Cl)cc2)n1-c1ccccc1,-8%,-3%,3.2µM*,-2%,-3%,-3%
CN(C)c1ccc(P(=O)(OCc2ccccc2)C(O)c2ccncc2)cc1 (centres undefined),-3%,20µM*,-3%,20%,-4%,7%
